Data from PubChem BioAssay (NCATS).
Records with an inconclusive call do not appear. Calls of active or inactive are those of the source. Calls follow the shape of the dose curve; as a rule, active = well fitted curve in the direction sought with a large enough effect; inconclusive = small, poorly fitted or top-dose-only effect, or another doubt; inactive = no such curve, though single readings can be large; an effect the other way counts as inactive or inconclusive.

Tests used:
[1] = molecular target: Alpha-galactosidase A (Homo sapiens) (UniProt P06280); assay: Counterscreen for Glucocerebrosidase Inhibitors: qHTS Assay for Human alpha-Galactosidase at pH 4.5 (AID 992)
How it was run: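 Quantitative HTS: compounds tested from 0.7 nM up to 77 uM against 2 nM enzyme with 80 uM 4-MU alpha-D-galactopyranoside. The 20 min room-temperature reaction is stopped with 1M NaOH/1M glycine, pH 10.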

[2] = Cell Viability - LYMP2-013 (AID 970); also: series mostly up to about 92 µM; nearly all actives have a fitted effect of over 55% in size
How it was run: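 qHTS; 2500 lymphoblastoid cells/well; 5 hr 37 C settle; cpd 24 hr 37 C; CellTiter-Glo, 30 min RT; luminescence. AC50 = Hill fit.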

[3] = Cell Viability - LYMP2-015 (AID 971); also: nearly all actives have a fitted effect of over 55% in size
How it was run: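 Luminescent ATP read-out (CellTiter-Glo) served as the viability measure after lymphoblastoid cells were exposed to compounds for 24 hours at 37 C. Concentration-response data were fitted with the Hill equation to give AC50.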

[4] = Cell Viability - LYMP2-017 (AID 972); also: series mostly up to about 92 µM; nearly all actives have a fitted effect of over 55% in size
How it was run: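 2500 cells/well, 5 h 37 C; cpd 24 h 37 C in complete medium; CellTiter-Glo, 30 min RT; luminescence (ATP). AC50 via Hill fit, qHTS.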

[5] = Cell Viability - LYMP2-021 (AID 974);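 also: compound exposure lasts 24 hours at 37 °C; nearly all actives have a fitted effect of over 55% in size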
How it was run: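 Plate 2500 lymphoblastoid cells per well and incubate 5 hr at 37 C. Add compounds over a concentration range and incubate 24 hr at 37 C. Add CellTiter-Glo, wait 30 min at room temperature, read luminescence.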

[6] = Cell Viability - LYMP2-023 (AID 975)
How it was run: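 2500 cells/well, 5 hr 37 C; cpd 24 hr 37 C; CellTiter-Glo, 30 min RT; luminescence. qHTS conc-response, Hill fit -> AC50. Pos ctrl tetraoctylammonium bromide.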

[7] = Cell Viability - LYMP2-025 (AID 976); also: series mostly up to about 92 µM
How it was run: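 Seed 2500 LYMP2-025 cells/well; 5 hr at 37 C; add compound; 24 hr at 37 C; add CellTiter-Glo; 30 min RT; read luminescence. AC50 from Hill-modelled concentration-response.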

[8] = Cell Viability - LYMP2-002 (AID 977);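 also: series mostly up to about 92 µM; compound exposure lasted 24 h at 37 °C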
How it was run: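 Cytotoxicity is scored as concentration-dependent loss of cellular ATP in a human lymphoblastoid line after 24 hr compound treatment at 37 C. AC50 is obtained by modelling concentration-response data with the Hill equation.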

[9] = Cell Viability - LYMP2-007 (AID 979);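 also: cells exposed to compound for 24 h before reading; nearly all actives have a fitted effect of over 60% in size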
How it was run: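 Luminescent ATP signal (CellTiter-Glo) serves as the viability read-out after 24 hr compound treatment of lymphoblastoid cells in complete medium at 37 C. Concentration-response data were fitted to the Hill equation to give AC50 values.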

[10] = Cell Viability - LYMP2-008 (AID 980); also: nearly all actives have a fitted effect of over 60% in size
How it was run: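 qHTS, human lymphoblastoid line, 2500 cells/well; 5 hr preincubation, 24 hr compound, 37 C. CellTiter-Glo ATP luminescence. AC50 via Hill equation. Tetraoctylammonium bromide positive control.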

[11] = Cell Viability - LYMP2-010 (AID 981); also: nearly all actives have a fitted effect of over 55% in size
How it was run: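 Luminescent ATP signal (CellTiter-Glo) served as the viability read-out. Cells of the human lymphoblastoid line were treated with compound over a concentration range for 24 hours at 37 C, and AC50 values came from Hill-equation modeling.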

[12] = Cell Viability - LYMP2-012 (AID 982)
[13] = Cell Viability - LYMP2-014 (AID 983); also: series mostly up to about 92 µM; nearly all actives have a fitted effect of over 50% in size
How it was run: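 Luminescent ATP signal (CellTiter-Glo, 30 min at room temperature) serves as the viability read-out after 24 hr compound exposure at 37 C. Cells were seeded at 2500 per well and settled 5 hr beforehand.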

[14] = Cell Viability - LYMP2-016 (AID 984); also: nearly all actives have a fitted effect of over 55% in size
How it was run: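 Acute toxicity in a Coriell human lymphoblastoid line is scored as loss of intracellular ATP over 24 h of treatment in complete medium. CellTiter-Glo signal is fitted across concentrations with the Hill equation to give AC50.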

[15] = Cell Viability - LYMP2-018 (AID 985); also: nearly all actives have a fitted effect of over 50% in size
How it was run: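 Luminescent ATP signal (CellTiter-Glo, read after 30 min at room temperature) reports viable cells after 24 hr compound treatment at 37 C. Concentration-response data were fitted to the standard Hill equation for AC50.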

[16] = Cell Viability - LYMP2-020 (AID 986)
How it was run: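 Luminescent ATP signal (CellTiter-Glo, 30 min at room temperature) is the read-out after 24 h compound treatment of lymphoblastoid cells at 37 C. AC50 values come from Hill-equation fits across concentrations.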

[17] = Cell Viability - LYMP2-022 (AID 987); also: nearly all actives have a fitted effect of over 55% in size
How it was run: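 qHTS: human lymphoblastoid cells 2500/well; 5 hr 37 C; cpd added; 24 hr 37 C; CellTiter-Glo, 30 min RT; luminescence. AC50 via Hill fit; tetraoctylammonium bromide positive ctrl.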

[18] = Cell Viability - LYMP2-026 (AID 989); also: nearly all actives have a fitted effect of over 50% in size
How it was run: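 Luminescent ATP signal (CellTiter-Glo, 30 min room temperature) measures viable lymphoblastoid cells after 24 hr compound treatment at 37 C. Decreased ATP reflects acute toxicity; AC50 values come from Hill-equation modeling.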

[19] = Cell Viability - LYMP1-002 - Assay at 24 hr (AID 993)
How it was run: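 Cells plated 2500/well, 5 hr 37 C; compounds added, 24 hr 37 C; CellTiter-Glo added, 30 min RT; luminescence read. Tetraoctylammonium bromide positive control. Hill-equation AC50.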

[20] = Cell Viability - LYMP1-002 - Assay at 40 hr (AID 994); also: nearly all actives have a fitted effect of over 60% in size
How it was run: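 Luminescent ATP signal served as the viability readout, with decreases taken as toxicity. Cells were treated with compounds across a concentration range for 40 hours at 37 C, and AC50 values came from standard Hill modeling.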

Measured: Potency

Chain of Alpha-galactosidase A (Homo sapiens) (P06280 whole entry, looked up): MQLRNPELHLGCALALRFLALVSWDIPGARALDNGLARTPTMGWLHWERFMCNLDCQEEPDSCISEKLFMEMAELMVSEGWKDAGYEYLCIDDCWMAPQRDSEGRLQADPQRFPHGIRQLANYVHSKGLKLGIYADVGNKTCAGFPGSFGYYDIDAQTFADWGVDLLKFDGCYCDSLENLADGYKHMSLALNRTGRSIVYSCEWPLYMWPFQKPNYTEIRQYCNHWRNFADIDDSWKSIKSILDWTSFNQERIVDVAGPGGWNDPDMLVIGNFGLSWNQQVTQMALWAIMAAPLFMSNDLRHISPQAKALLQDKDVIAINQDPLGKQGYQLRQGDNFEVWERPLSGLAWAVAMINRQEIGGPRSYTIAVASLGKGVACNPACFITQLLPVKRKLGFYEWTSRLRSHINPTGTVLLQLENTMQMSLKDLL

COc1ccc(CCNC[C@H](O)c2ccc(O)cc2)cc1OC
inactive: [1]

O=S(=O)(O)O
not listed: [1]
inactive: all other assays above

CCOC(C)=O
not listed: [1]
inactive: all other assays above

CCCCC/C=C\C/C=C\CCCCCCCC(=O)O
not listed: [1] | [11]
inactive: all other assays above

IC(I)I
not listed: [1]
inactive: all other assays above

O=C(O)CCC(=O)C(=O)O
not listed: [1]
inactive: all other assays above

CCOc1ccc2c(c1)C(C)=CC(C)(C)N2
not listed: [1] | [11] | [12] | [16] | [17] | [20]
inactive: all other assays above

CC(O)CO (centres undefined)
not listed: [1]
inactive: all other assays above

CN=C(NC#N)Nc1ccc(C2=NNC(=O)C[C@@H]2C)cc1
inactive: [1]
